Screening data as filed in PubChem BioAssay.
This is a sample that favours compounds with a hit; in the whole collection about 22% have one here.
Pf growth 48h: Primary qHTS for delayed death inhibitors of the malarial parasite plastid, 48 hour incubation. P. falciparum luciferase growth in erythrocytes, 48 h. Potency, µM (doses to about 28.7 µM), for the others: at the highest dose activity change, negative = inhibition, most hits filed as inhibitors. 310,000 compounds, 5.9% hits; also: potency is read from the fitted curve at half-maximal effect; % is scaled to controls: 0 for no effect and ±100 for the full control effect
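First compound was added to culture medium, then infected red cells at 0.1% parasitemia and 2% hematocrit (final). After incubation at 37 C under 5% CO2, luciferase detection reagent was dispensed and light output recorded.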
CHX counter: Cycloheximide Counterscreen for Small Molecule Inhibitors of Shiga Toxin | max response, % | cell reporter, cycloheximide protein synthesis inhibition counterscreen | 300,000 compounds, 12% hits; in the data active = max response mostly above about 13%, no sharp cut-off; inactive = mostly below about 14%; also: read at 38.3 µM for the half of the compounds with a filed dose; 0% is about no effect
Shiga toxin inh: A qHTS for Small Molecule Inhibitors of Shiga Toxin. Vero cells, Shiga toxin protein synthesis inhibition reporter. inhibition, % at 38.7 µM. 290,000 compounds, 9.2% hits; in the data active = inhibition mostly above about 28%, no sharp cut-off; inactive = mostly below about 43%; also: 0% is about no effect
LmPK inhibitor: qHTS Assay for Inhibitors of Leishmania Mexicana Pyruvate Kinase (LmPK); Q27686; purified LmPK, Kinase-Glo ATP luminescence, 1 h; Potency, µM (highest dose often 57.5 µM), for the others: at the top dose activity change, negative = inhibition, actives largely listed as inhibitors; 290,000 compounds, 0.37% hits; also: potency is read from the fitted curve at half-maximal effect; % is scaled to controls: 0 for no effect and ±100 for the full control effect
Target sequence (Q27686 whole entry, looked up): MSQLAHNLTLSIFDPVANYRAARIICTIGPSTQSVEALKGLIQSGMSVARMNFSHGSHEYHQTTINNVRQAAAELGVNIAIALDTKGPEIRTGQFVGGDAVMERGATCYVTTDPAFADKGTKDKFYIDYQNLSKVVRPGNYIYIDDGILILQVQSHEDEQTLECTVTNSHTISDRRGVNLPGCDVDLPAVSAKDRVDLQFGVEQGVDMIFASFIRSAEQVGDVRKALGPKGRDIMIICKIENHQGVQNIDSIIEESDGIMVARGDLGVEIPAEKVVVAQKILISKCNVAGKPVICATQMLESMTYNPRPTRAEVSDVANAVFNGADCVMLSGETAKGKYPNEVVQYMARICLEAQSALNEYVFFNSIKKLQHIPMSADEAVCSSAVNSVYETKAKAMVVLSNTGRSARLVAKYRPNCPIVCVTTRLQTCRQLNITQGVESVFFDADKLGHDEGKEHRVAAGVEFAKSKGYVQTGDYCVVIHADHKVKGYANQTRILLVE
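Pyruvate kinase activity monitored as ATP production (luciferase luminescence). Conditions: 0.1 nM enzyme, 0.5 mM PEP, 0.1 mM ADP, 1 h, RT; normalized against uninhibited and no-enzyme wells.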
Pf growth 96h: Primary qHTS for delayed death inhibitors of the malarial parasite plastid, 96 hour incubation; Potency, µM (series often up to 28.7 µM), for inactives: top-dose activity change, negative = inhibition, most hits filed as inhibitors; 320,000 compounds, 6.9% hits; AID 504834, 2011; P. falciparum luciferase reporter growth, 96 h; also: potency is read from the fitted curve at half-maximal effect; % is scaled to controls: 0 for no effect and ±100 for the full control effect
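Delayed-death screen, second-generation endpoint: infected erythrocytes, 2% hematocrit, 0.05% parasitemia final; 96 hours at 37 C, 5% CO2; luciferase detection reagent; luminescence decrease equals reduced growth.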
Numbers without * were called inactive; ? = inconclusive; / = no result given. Unless noted, calls follow the shape of the dose curve; as a rule, active = well fitted inhibition curve with a large enough effect; inconclusive = small, poorly fitted or top-dose-only effect, or another doubt; inactive = no such curve, though single readings can be large or run the other way.

SMILES	Pf growth 48h	CHX counter	Shiga toxin inh	LmPK inhibitor	Pf growth 96h
CCC1=C(OC(=O)N(CC)CC)N2C(=O)OC(=NCC(=O)OC)[C@]2(C)[C@H]2C1=CC[C@H]1C(=O)NC(=O)[C@H]12	?	-1.7	26.5	-1.3%	45.0%
O=C(c1cc2cc(Cl)ccc2[nH]1)N1CCN(c2ccc(F)cc2)CC1	-5.2%	-5.1	-2.8	10.3%	?
CC(C)c1cc(C(=O)N2CCN(C(c3ccccc3)c3ccccc3)CC2)no1	9.28µM*	29.4*	31.9*	-0.7%	/
O=C(NCc1ccccc1Cl)C1CCC(=O)N(CC2CCCCC2)C1 (stereo not drawn)	2.9%	10.2	-29.0	-9.5%	15.9%
CC(=O)c1ccc(NC(=O)c2ccc(NC(=O)CCS(=O)(=O)c3cccs3)cc2)cc1	73.0%	18.3*	192.5*	1.5%	216.5%
CCOc1cc(/C=C2/SC(=S)N(C)C2=O)ccc1Oc1ccc([N+](=O)[O-])cc1[N+](=O)[O-]	0.0%	11.0	-7.6	0.8%	8.0%
COC(CNC(=O)C1CCN(S(=O)(=O)c2cccc3nsnc23)CC1)OC	6.7%	-1.9	-2.7	-0.3%	17.2%
CCOC(=O)c1c(C)nn(Cc2cccc(Cl)c2)c1N	9.8%	-3.1	-11.4	-3.1%	4.8%
C/C(CC(=O)Nc1ccc(F)cc1F)=N\NC(=O)C(=O)N1CCCCC1	25.6%	40.2*	64.6*	5.9%	?
CCOc1ccc(Nc2ccnc3cc(Cl)ccc23)cc1	-16.8%	-3.1	20.4	2.9%	5.5%
Cc1ccccc1CN1CCC(Oc2ccc(C(=O)N3CCCC3)cc2)CC1	?	-3.8	-9.7	-1.8%	74.2%
CCCn1c(COc2ccccc2)nc2ccccc21	?	8.3*	11.0	8.0%	?
COc1cc(NC(=S)N2CCC(C(O)(c3ccccc3)c3ccccc3)CC2)cc(OC)c1	0.0%	2.0	-6.8	1.9%	2.08µM*
COc1ccc(N2C(=O)CCC(C(=O)NCc3ccccn3)C2c2ccc(OC)c(OC)c2)cc1 (stereo not drawn)	4.1%	-1.1	-3.8	2.3%	4.65µM*
CCCc1nnc2n1N=C(c1ccc(OC)c(OC)c1)CS2	6.4%	-3.2	10.7	3.4%	?
CCOc1nc2cccc(C(=O)O)c2n1Cc1ccc(-c2ccccc2-c2nn[nH]n2)cc1	?	/	/	/	2.13µM*
CCOc1ccc(Nc2nc(N)c([N+](=O)[O-])c(NCc3ccccc3)n2)cc1	5.22µM*	18.9*	33.6	1.9%	?
O=C(CC(=O)c1ccccc1)Nc1cc(C(F)(F)F)ccc1Cl	-20.1%	16.2*	24.8	-0.9%	39.2%
O=C(O)Cc1ccc(NC(=O)Nc2ccc3c(c2)OCO3)cc1	41.2%	34.8*	47.0*	-0.1%	120.3%
Cc1c(O)c(CN2CCCC2)cc2c3c(c(=O)oc12)CCC3	3.29µM*	4.0	-16.7	6.6%	?
CCOC(=O)C1(Cc2ccccc2)CCCN(C(=O)c2ccc(-n3ccnc3)cc2)C1 (stereo not drawn)	-28.5%	25.8*	42.2*	-0.2%	?
Cc1ccccc1NC(=O)/C(C#N)=C/c1ccc[nH]1	0.9%	29.5*	25.9	3.3%	11.7µM*
CCc1c(C)nc2cc(-c3cccc(Br)c3)[nH]n2c1=O	?	38.2*	79.9*	-6.5%	0.0%
O=C(CCc1nc2ccccc2c(=O)[nH]1)NNC(=O)c1cccc(Cl)c1	-16.0%	/	/	/	-3.5%
COc1ccccc1NC(=S)NCc1ccc2c(c1)OCO2	-5.3%	10.8	19.9	-1.5%	21.1%
SMILES	Pf growth 48h	CHX counter	Shiga toxin inh	LmPK inhibitor	Pf growth 96h
Cc1cc(C)c(C(=O)NCCCN2CCOCC2)c(C)c1	7.7%	-3.8	-2.6	-0.1%	?
Fc1ccc(-n2ncc3c(SCc4cccnc4)ncnc32)cc1	-21.8%	20.3*	23.4	-2.2%	28.9%
CCC(C)(C)n1nnnc1CN1CCN(c2ccc(OC)cc2)CC1	26.7%	-0.5	-11.7	0.5%	-10.4%
Cc1ccccc1NC(=O)c1ccccc1O	?	24.4*	20.3	-6.1%	0.5%
COc1ccc(C(=O)NCCCn2nc(C)cc2C)cc1S(=O)(=O)N1CCOCC1	-18.9%	/	/	/	-4.2%
Cc1ccc(C2CN(C)C3(C(=O)Nc4ccccc43)C23COc2ccccc2C3=O)cc1 (stereo not drawn)	14.7µM*	1.4	-13.8	7.9%	?
CCN(CC)c1ccc(/C=N/Nc2nc(C)cc(=O)[nH]2)c(O)c1	1.85µM*	9.1	46.3	-3.3%	1.85µM*
O=C(Nc1ccccc1C(=O)N/N=C/c1ccc(F)cc1)c1ccccc1Br	?	17.3*	17.3	-13.4%	?
CC(=O)N1c2ccc(S(=O)(=O)N3CCC(C(=O)NC(C)c4ccccc4)CC3)cc2CC1C (stereo not drawn)	-10.5%	2.1	-5.5	-0.2%	?
CN(C)c1ccc(NC(=S)c2ccc3ccccc3n2)cc1	103.8%	31.5*	112.9*	5.5%	147.0%
Cc1c(C)c2ccc(OCC(=O)NCc3ccccn3)cc2oc1=O	?	-6.1	-7.4	2.3%	-0.3%
CC1=C(C(=O)OCCCBr)C(c2ccc3c(c2)OCO3)NC(=O)N1 (stereo not drawn)	?	-3.7	-11.9	2.6%	?
O=C(Cn1nnc2ccccc2c1=O)Nc1ccc2c(c1)CCC2	24.3%	7.2	8.7	5.9%	?
O=C(Nc1ccc(Oc2ccc3ccccc3c2)cc1)c1ccco1	2.08µM*	7.0	46.7	6.8%	/
Cc1cc(C)cc(Nc2ncc3c(n2)CCCC3=O)c1	312.3%	17.0*	22.6	-11.5%	/
CCOC(=O)C1CCN(C(=O)CSc2nccc(C)n2)CC1	-0.7%	-1.9	2.1	0.7%	4.8%
Cc1cc(NC(=O)c2cccc(Br)c2)n[nH]1	62.4%	/	/	/	202.2%
COc1ccccc1N1CCN(S(=O)(=O)CCNC(=O)C23CC4CC(CC(C4)C2)C3)CC1	?	-2.2	8.8	-0.2%	23.3%
Cc1cc(C)c(S(=O)(=O)Cc2ccccc2)c(Cl)n1	12.2%	-4.3	-11.2	-1.8%	3.4%
O=C1C=CCC(/C=C/c2ccccc2)O1 (stereo not drawn)	5.7%	-2.8	-13.1	-0.1%	23.3%
CCn1c(SCC(=O)NCc2ccc(F)cc2)nc2c(c1=O)SC(C)C2 (stereo not drawn)	31.1%	-3.6	-14.1	-0.7%	?
CCCCCCCCCCCC	/	-5.9	30.5	/	/
COc1ccccc1-c1nnc(NC(C)=O)s1	196.3%	38.3*	49.1*	0.6%	7.38µM*
Fc1cccc(F)c1-n1c(CN2CCCC2)csc1=S	?	9.7	-12.8	17.5%	5.86µM*
OCCC1CN(CC#Cc2ccccc2)CCN1Cc1ccccc1F (stereo not drawn)	-11.2%	-2.7	3.9	2.8%	11.7µM*
